Pf Dd2 growth: P. falciparum Dd2 growth inhibitors, primary screen, SYBR Green fluorescence, single dose replicates; 72 h; active compounds read low; activity change, % at 10 µM; 94,000 compounds, 2.3% hits; AID 1159554, 2015; in the data active = activity change below about -80%; inconclusive = no clear call, values can overlap the other calls
C diff HTS: C. difficile growth inhibitors, primary screen, HTS | Clostridium difficile clinical isolate growth, OD600, 24 h; active compounds read low | growth activity, negative = inhibition, % at 16 µg/mL (by protocol) | 86,000 compounds, 0.25% hits;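 active = mean growth activity at or below -80% and every replicate also at or below -80%; inconclusive = mean at or below -80% but some replicate above -80%; inactive = mean growth activity above -80%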
Of the large screens only hits and unclear results are named; the others gave an inactive call; ! = not confirmed by another sample. Only some compounds are listed: those with a hit (about 2.3% of all), similar ones and a draw of the others.

COCC(=O)N1CCC2(CC1)CN(Cc1cccc(OC)c1)[C@H](CO)c1[nH]c3cc(OC)ccc3c12	Pf Dd2 growth inconclusive
COCC#Cc1ccc(CC[C@H]2O[C@H]3CC[C@@H](CO)O[C@H]3C[C@@H]2n2cc(C(C)(C)O)nn2)cc1	none
C[C@@H]1CN([C@H](C)CO)C(=O)c2cc(C#CCc3ccccc3)cnc2O[C@@H]1CN(C)C(=O)C1CCCCC1	none
C[C@@H]1CCCCO[C@H](CN(C)C(=O)Nc2ccc(C(F)(F)F)cc2)[C@@H](C)CN([C@H](C)CO)C(=O)c2cc(NS(=O)(=O)c3ccccc3)ccc2O1	none
N#C[C@@H]1[C@H](c2ccccc2/C=C/c2ccccc2)[C@H](CO)N1S(=O)(=O)c1ccc(F)cc1	Pf Dd2 growth -91
C[C@@H]1CN([C@H](C)CO)C(=O)c2cc(C3=CCCCC3)cnc2O[C@@H]1CN(C)C(=O)Nc1ccccc1	none (no result: Pf Dd2 growth)
CS(=O)(=O)N1[C@H](C#N)[C@H](c2ccccc2-c2ccc(F)cc2)[C@H]1CO	Pf Dd2 growth -86
C[C@H]1CN([C@@H](C)CO)C(=O)c2cc(C#Cc3cccc(F)c3)cnc2O[C@H]1CN(C)C(=O)c1ccccc1F	Pf Dd2 growth -82
C[C@H](CO)N1C[C@H](C)[C@H](CN(C)Cc2ccc(Cl)c(Cl)c2)Oc2ccc(NS(=O)(=O)c3ccc(F)cc3)cc2CC1=O	none (no result: C diff HTS)
COc1cccc(S(=O)(=O)N2CC[C@H]3[C@@H](CO)N(C)c4ccc(C#Cc5ccc(F)cc5)cc4[C@H]32)c1	C diff HTS -99.3
Cc1noc(C)c1NC(=O)Nc1ccc2c(c1)C(=O)N([C@H](C)CO)C[C@H](C)[C@H](CN(C)Cc1ccc(C(F)(F)F)cc1)O2	none
C[C@H](CO)N1C[C@H](C)[C@@H](CN(C)C)Oc2cc(C3=CCCC3)ccc2S1(=O)=O	none
C[C@H]1CN([C@@H](C)CO)C(=O)c2cc(C#Cc3cccc(F)c3)cnc2O[C@@H]1CN(C)C(=O)c1ccccc1F	Pf Dd2 growth inconclusive
COC(=O)C[C@H]1C[C@H]2c3cc(N)ccc3O[C@H]2[C@@H](CO)O1	none
C[C@@H]1CCCCO[C@@H](CN(C)Cc2ccc(Cl)c(Cl)c2)[C@H](C)CN([C@H](C)CO)C(=O)c2cc(NC(=O)CCC(F)(F)F)ccc2O1	Pf Dd2 growth -88
C[C@@H]1CCCCO[C@@H](CN(C)C(=O)Nc2cccc3ccccc23)[C@@H](C)CN([C@H](C)CO)C(=O)c2cc(NC(=O)c3ccccc3)ccc2O1	none
C[C@@H]1CN([C@H](C)CO)C(=O)c2cc(NC(=O)CCCN(C)C)ccc2O[C@@H](C)CCCCO[C@H]1CN(C)Cc1ccc(C(F)(F)F)cc1	Pf Dd2 growth -85.9
C[C@H](CO)N1C[C@H](C)[C@H](CN(C)S(=O)(=O)c2cn(C)cn2)Oc2c(NC(=O)C3CC3)cccc2C1=O	none
C[C@H]1CN([C@@H](C)CO)C(=O)c2cccc(NC(=O)c3nc4ccccc4s3)c2O[C@H]1CN(C)C(=O)Nc1cccc2ccccc12	none (no result: C diff HTS)
C[C@H]1CN([C@@H](C)CO)C(=O)c2cc(/C=C/c3ccccc3)cnc2O[C@@H]1CN(C)C(=O)c1cccc(F)c1	Pf Dd2 growth -83
CC(=O)N[C@@H]1C=C[C@@H](CC(=O)NCC2CCCCC2)O[C@H]1CO	none
COc1ccc2c3c([nH]c2c1)[C@@H](CO)N(Cc1cccc(Cl)c1)CC31CN(C(C)=O)C1	Pf Dd2 growth -88.6
CC(C)NC(=O)N(C)C[C@H]1Oc2ccc(N(C)C)cc2CC(=O)N([C@H](C)CO)C[C@H]1C	none
COc1ccc(S(=O)(=O)Nc2ccc3c(c2)C(=O)N([C@@H](C)CO)C[C@@H](C)[C@@H](CN(C)Cc2ccncc2)O3)cc1	none
C[C@@H]1CCCCO[C@@H](CN(C)C(=O)Nc2ccccc2)[C@@H](C)CN([C@H](C)CO)C(=O)c2cc(NS(=O)(=O)c3ccc(F)cc3)ccc2O1	none
C[C@@H]1CN([C@@H](C)CO)C(=O)c2c(c3ccccc3n2C)-c2ccccc2CO[C@H]1CN(C)C(=O)c1cc(Cl)cc(Cl)c1	Pf Dd2 growth -83
C[C@H](CO)N1C[C@H](C)[C@H](CN(C)Cc2ccccc2)Oc2c(NC(=O)CCCCCC(=O)Nc3ccccc3N)cccc2C1=O	none
Cc1ccc(S(=O)(=O)Nc2ccc3c(c2)C(=O)N([C@@H](C)CO)C[C@@H](C)[C@@H](CN(C)C(=O)Nc2ccc4c(c2)OCO4)OCCCC[C@H](C)O3)cc1	Pf Dd2 growth inconclusive
CCN(C[C@H]1N[C@H](CO)[C@@H]1c1ccc(-c2ccc(F)cc2)cc1)C(=O)COC	none
COc1ccc2c3c([nH]c2c1)[C@H](CO)N(Cc1cccc(Cl)c1)CC31CCN(C(C)=O)CC1	Pf Dd2 growth -89.1
O=C(C[C@H]1CC[C@H]2[C@@H](COC[C@H](O)CN2C(=O)Nc2cc(Cl)cc(Cl)c2)O1)N1CCOCC1	C diff HTS -96! (no result: Pf Dd2 growth)

High-throughput results deposited in PubChem by Broad Institute.
